Screens: PubChem, Center for Chemical Genomics, University of Michigan
Dicer processing: blocks human Dicer maturation of pre-miR-21 | cat-ELCCA pre-miR-21 Dicer processing, chemiluminescence; hits give high values | z-score at 25 µM | 6% of 47,000 active; in the data active = z-score above about 3, passing the limit was not always enough;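 note: higher signal means more uncleaved substrate so more Dicer inhibition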
Large screens that a line does not name were inactive. Shown is part of a subset that was picked to be rich in hits.

Cc1cc(C)c(S(=O)(=O)Nc2ccc(-c3cn4ccccc4n3)cc2)cc1C	none
Nc1c(NCc2ccccc2)c(=O)c1=O	Dicer processing 3.34
CCCCN1C(=O)C(O)(CC(=O)c2ccc(-n3cccc3)cc2)c2cc(Br)ccc21 (configuration not stated)	none
N#Cc1nc(COc2cccc(Cl)c2)oc1NCc1ccco1	none
COC(=O)c1ccc2c(c1)N(C)S(=O)(=O)c1cnc(SC)nc1-2	none
CCC1=C(C(=O)OC)C(c2ccc(N(C)C)cc2)n2ncnc2N1 (configuration not stated)	none
CC(NCC(O)Cn1c2ccccc2c2ccccc21)C(=O)O (configuration not stated)	none
CCOC(=O)c1sc2ncn3c(-c4ccccc4)nnc3c2c1C	none
C=CCOc1ccc(C2/C(=C(\O)c3ccc(Cl)cc3)C(=O)C(=O)N2c2nnc(C)s2)cc1 (configuration not stated)	none
COc1ccc(C2Oc3ccc(Cl)cc3C=C2[N+](=O)[O-])cc1 (configuration not stated)	none
CCOC(=O)c1sc(NC(=O)C2CCCO2)c(C(=O)OCC)c1C (configuration not stated)	none
O=C(O)/C=C/C(=O)NCc1cccc(Cl)c1	none
Cn1c(=O)c2c(nc3n(-c4ccc5c(c4)OCO5)c(-c4ccccc4)cn23)n(C)c1=O	none
Cc1cc(C)n2nc(C(C)(C)C)cc2n1	none
Cc1ccc(S(=O)(=O)N2CCN(S(=O)(=O)N3CCOCC3)CC2)c(C)c1	none
Cc1onc(-c2ccccc2Cl)c1C(=O)ONC1=NCCCC1	none
CCn1c2ccc(Br)cc2c2cc(Br)cc(Br)c21	none
O=C(Nc1ccc2ccccc2n1)c1c(Cl)cccc1Cl	none
Cc1ccc(NC(=O)c2cc(-c3ccccc3)n(-c3ccccc3)c2C)cc1	none
CCOC(=O)/C(C#N)=C/c1ccc(Br)cc1	none
Cc1ccc(C)c(Oc2coc3cc(OC(=O)c4ccco4)ccc3c2=O)c1	none
O=S(=O)(Nc1ccc(Br)c2cccnc12)c1ccccc1	Dicer processing 4.7
O=C(NC(=O)N1CCCCC1)c1ccc(F)cc1F	none
O=C(Cn1cnc2sc(-c3ccccc3)cc2c1=O)c1ccccc1	none
COC(=O)C1=C(C)NC(=O)CC1c1ccc(F)cc1 (configuration not stated)	none
COc1ccc(NC2=CC(=O)CC(C)(C)C2)c(OC)c1	none
Cc1cccc(C)c1C(=O)NC(=O)Nc1c(F)cc(F)cc1F	Dicer processing 56
COC(=O)c1c(NC(=O)c2ccccc2Br)sc2c1CCC2	none
O=C(Oc1ccc(OC(=O)c2ccco2)c(Cl)c1)c1ccco1	Dicer processing 7.4
Cn1c(=O)c2c(nc(NCCO)n2Cc2cccc(F)c2)n(C)c1=O	none
COc1ccc(C2OCC3(COC(C)=O)C(C)C=C(C)C2C3C)cc1 (configuration not stated)	none
Cn1[nH]c(=O)c2c(C(F)(F)F)ccnc21	none
O=C1SC(Nc2ccccc2Br)C(=O)N1c1ccccc1 (configuration not stated)	none
Oc1ccc(Cl)cc1C1=Nc2ccccc2N=C(c2ccco2)C1	Dicer processing 3
N#C/C(=C\c1cccs1)c1csc2ccc(Cl)cc12	none
CCOC(=O)CNC(=O)CC(=O)OCC	none
O=C(O)CSc1nc2c(c(C(F)(F)F)n1)CCc1ccccc1-2	none
O=c1[nH]c(=O)n(C2CCCO2)cc1F (configuration not stated)	none
CN1C(=O)C(O)(CC(=O)c2ccccc2)c2ccccc21 (configuration not stated)	none
O=C(Nc1ccc2ccccc2n1)C1CCCCC1	Dicer processing 5.1
Cc1ccc(C)n1-c1ccc(O)c(C(=O)O)c1	Dicer processing 32.5
O=C(COc1ncnc2cc(Cl)ccc12)Nc1ccccc1Cl	none
N#Cc1c(NC(=O)C(=O)c2c[nH]c3ccccc23)sc2c1CCCC2	Dicer processing 4.57
c1cncc(C2=NN3C(C2)c2ccccc2OC3c2cccs2)c1 (configuration not stated)	none
COc1ccc(C2(CNS(=O)(=O)c3ccccc3)CCCC2)cc1OC	Dicer processing 5.9
O=C1C2C3C=CC(C3)C2C(=O)N1c1nccs1 (configuration not stated)	none
COC(=O)c1cnc(N2CCCN(C(=O)Nc3ccc(OCc4ccccc4)cc3)CC2)nc1C(F)(F)F	none
CC(C)Cn1c(NCc2ccco2)nc2c1c(=O)[nH]c(=O)n2C	Dicer processing 4.5
Clc1ccc(CN2C3=NCCCN3c3ccccc32)cc1	none
CC1=NN(C(=O)c2ccc(Cl)cc2)C(C)(C)C1	none
Cc1nn(-c2c(Cl)cc(C(F)(F)F)cc2Cl)c(C)c1C(N)=O	none
Cn1c(N2C(=O)CC(Cc3ccc(Cl)cc3)C2=O)nc2ccccc21 (configuration not stated)	none
CC1=C(C(=O)OCCOc2ccccc2)C(c2cccs2)C2=C(CCCC2=O)N1 (configuration not stated)	none
CNC(=S)NNC(=O)CN1C(=O)CSc2ccc(C(F)(F)F)cc21	none
CCSCCOC(=O)C1=C(C)NC2=C(C(=O)CCC2)C1c1cccc(Oc2ccccc2)c1 (configuration not stated)	Dicer processing 6.02
COc1ccccc1OCC(=O)O	none
